Assay results from PubChem BioAssay (NCATS).
Records with an inconclusive call do not appear. Calls of active or inactive are those of the source. The call rests on the fitted dose curve; in most records, active means well fitted cell-killing curve with a large enough effect; inconclusive means small, poorly fitted or top-dose-only effect; inactive means no such curve, though single readings can be large or run the other way.

assay: Quantitative High-Throughput drug screen in 47 multiple myeloma cell lines against the NCATS MIPE library collection: JIM3_ECACC cell viability assay (AID 1918963; further: nearly all actives have a fitted effect of over 35% in size); settings: JIM3 myeloma viability, CellTiter-Glo ATP, 48 h; series mostly up to 45.8 µM; viability, percent of control: at the top concentration
Source text: PI: Beverly A. Mock Ph.D.
Laboratory of Cancer Biology and Genetics,
Center for Cancer Research, National Cancer Institute,
National Institute of Health, Bethesda, Maryland
Drug resistance and disease progression are common in multiple myeloma (MM) patients, underscoring the need for new therapeutic combinations. […] We hypothesized that effective combinations would reduce MYC expression and enhance p16 activity. […] These preclinical data identify potentially useful drug combinations for evaluation in drug-resistant MM and reveal potential mechanisms of combined drug sensitivity.
Described herein is the primary MIPE qHTS used to cherrypick compounds. Validated compounds were then further tested for potential synergistic activiy.
[1] Peat TJ, Gaikwad SM, Dubois W, Gyabaah-Kessie N, Zhang S, Gorjifard S, Phyo Z, Andres M, Hughitt VK, Simpson RM, Miller MA, Girvin AT, Taylor A, Williams D, D'Antonio N, Zhang Y, Rajagopalan A, Flietner E, Wilson K, Zhang X, Shinn P, Klumpp-Thomas C, McKnight C, Itkin Z, Chen L, Kazandijian D, Zhang J, Michalowski AM, Simmons JK, Keats J, Thomas CJ, Mock BA. Drug combinations identified by high-throughput screening promote cell cycle transition and upregulate Smad pathways in myeloma. Cancer Lett. 2023 Aug 1;568:216284. doi: 10.1016/j.canlet.2023.216284. Epub 2023 Jun 24. PMID: 37356470; PMCID: PMC10408729.
SEQUENCE No. (e.g., 1, 2, 3, etc.); […] (e.g., Cells, Incubation, Reagent, etc.); VALUE and DESCRIPTION.
1; Cells; 5 uL; white, solid bottom 1536-well Greiner assay plate.
2; Compounds; 23 nL; Kalypsis pin tool (Wako USA) equipped with a 1536-well pin head to transfer to the assay plates.
3; Incubation; 48 hours; 37C incubation.
4; Reagent;5uL; CellTiter Glo (Promega).
5; Detector; 425V; Luminescence; Viewlux PerkinElmer.
NOTES (numbers refer to Sequence numbers above)
1. The cell-based screening methods employed in this study were like those previously published. Briefly, the corresponding myeloma cell lines were screened in 1,536-well plates with 500 cells, 5-uL per well for inhibition of cell viability (assessed by measuring ATP levels with CellTiterGlo).
2. NCATS MIPE 4.0 library of approved and investigational drugs were added using the Kalypsis pin tool. Wells treated with DMSO only for 100% viability and media only wells for 0% viability were used as controls.
3. The assay plates were covered and incubated for 48 hours in a 37C, 5% CO2 incubator with controlled humidity.
4. After 48 hours, CellTilter-GloTM luminescent substrate mix (Promega) reagent was added to the assay plate and plates we incubated for 5 min at room temperature.
5. Signal was measured as median relative luminescence units on a ViewLux (PerkinElmer) multiplate reader.
[1] Heske CM, Davis MI, Baumgart JT, Wilson K, Gormally MV, Chen L, Zhang X, Ceribelli M, Duveau DY, Guha R, Ferrer M, Arnaldez FI, Ji J, Tran HL, Zhang Y, Mendoza A, Helman LJ, Thomas CJ. Matrix Screen Identifies Synergistic Combination of PARP Inhibitors and Nicotinamide Phosphoribosyltransferase (NAMPT) Inhibitors in Ewing Sarcoma. Clin Cancer Res. 2017 Dec 1;23(23):7301-7311. doi: 10.1158/1078-0432.CCR-17-1121. Epub 2017 Sep 12. PMID: 28899971; PMCID: PMC6636827.
Potency means the concentration at half of the fitted maximal effect.

SMILES | viability, percent of control | Potency
CC(C)OC(=O)C(C(=O)OC(C)C)=C1SC=CS1 | 112% (inactive) | 
Nc1nc(N)nc(-c2cc(Cl)ccc2Cl)n1 | 107% (inactive) | 
Cc1noc(NS(=O)(=O)c2ccc(N)cc2)c1C | 106% (inactive) | 
O=C(O)CSCC(=O)NC1CCSC1=O (stereo not given) | 123% (inactive) | 
O=c1cc(O)c(Cl)c[nH]1 | 132% (inactive) | 
CC(C)(C#N)c1cc(Cn2cncn2)cc(C(C)(C)C#N)c1 | 89.8% (inactive) | 
COc1nc(N)nc2c1ncn2[C@@H]1O[C@H](CO)[C@@H](O)[C@@H]1O | 119% (inactive) | 
CN1CCCC(n2nc(Cc3ccc(Cl)cc3)c3ccccc3c2=O)CC1 (stereo not given) |  | 14.8 µM (active)
Nc1nc(F)nc2c1ncn2[C@@H]1O[C@H](CO)[C@@H](O)[C@@H]1O |  | 0.662 µM (active)
O=C(O)c1ccc(-n2nc(-c3ccccc3O)nc2-c2ccccc2O)cc1 |  | 18.7 µM (active)
COc1ccc2c(c1)c(CC(=O)OCC(=O)O)c(C)n2C(=O)c1ccc(Cl)cc1 | 112% (inactive) | 
C1CCC(C(CC2CCCCN2)C2CCCCC2)CC1 (stereo not given) |  | 18.7 µM (active)
Cc1cccc(Nc2ccncc2S(=O)(=O)NC(=O)NC(C)C)c1 | 102% (inactive) | 
CNS(=O)(=O)CCc1ccc2[nH]cc(C3CCN(C)CC3)c2c1 |  | 2.35 µM (active)
CCN[C@H]1C[C@H](C)S(=O)(=O)c2sc(S(N)(=O)=O)cc21 | 112% (inactive) | 
CNNCc1ccc(C(=O)NC(C)C)cc1 | 138% (inactive) | 
COc1cc(NCc2ccc3nc(N)nc(N)c3c2C)cc(OC)c1OC |  | 0.418 µM (active)
CCC(=O)O[C@]1(C(=O)CCl)[C@@H](C)C[C@H]2[C@@H]3CCC4=CC(=O)C=C[C@]4(C)[C@@]3(F)[C@@H](O)C[C@@]21C | 122% (inactive) | 
Cc1onc(-c2ccccc2Cl)c1C(=O)N[C@@H]1C(=O)N2[C@@H]1SC(C)(C)[C@@H]2C(=O)O | 109% (inactive) | 
O=C(O)c1cn(C2CC2)c2cc(N3CCNCC3)c(F)cc2c1=O | 130% (inactive) | 

SMILES | viability, percent of control | Potency
COCCCOc1cc(C[C@@H](C[C@H](N)[C@@H](O)C[C@H](C(=O)NCC(C)(C)C(N)=O)C(C)C)C(C)C)ccc1OC | 140% (inactive) | 
CCOC(=O)c1ccc(C#Cc2ccc3c(c2)C(C)(C)CCS3)nc1 |  | 18.7 µM (active)
O=C(N[C@H](CO)[C@H](O)c1ccc([N+](=O)[O-])cc1)C(Cl)Cl | 136% (inactive) | 
CS(=O)(=O)c1ccc([C@@H](O)[C@@H](CO)NC(=O)C(Cl)Cl)cc1 |  | 9.35 µM (active)
CCCc1cc(C(N)=S)ccn1 | 132% (inactive) | 
Nc1nc(=S)c2[nH]cnc2[nH]1 |  | 9.35 µM (active)
NNC(=O)c1ccncc1 | 110% (inactive) | 
Oc1c(Cl)cc(Cl)c2cccnc12 |  | 9.35 µM (active)
COc1cc2nc(N3CCCN(C)CC3)nc(NC3CCN(Cc4ccccc4)CC3)c2cc1OC |  | 9.35 µM (active)
O=C(NCC1CN(c2ccc(N3CCOCC3=O)cc2)C(=O)O1)c1ccc(Cl)s1 (stereo not given) | 104% (inactive) | 
CCn1cc(C(=O)O)c(=O)c2cc(F)c(N3CCNCC3)nc21 | 107% (inactive) | 
CC1CC2C3CCC4=CC(=O)C=C[C@]4(C)[C@@]3(F)[C@@H](O)C[C@]2(C)[C@@]1(O)C(=O)CO (stereo not given in full) | 115% (inactive) | 
CCCN[C@H]1CCc2nc(N)sc2C1 | 128% (inactive) | 
CCN(C)C(=O)Oc1cccc([C@H](C)N(C)C)c1 | 122% (inactive) | 
Nc1ccc(S(=O)(=O)Nc2ccccn2)cc1 | 106% (inactive) | 
CC1(C)[C@H](C(=O)O)N2C(=O)C[C@H]2S1(=O)=O | 126% (inactive) | 
CC(C)OC(=O)OCOP(=O)(CO[C@H](C)Cn1cnc2c(N)ncnc21)OCOC(=O)OC(C)C |  | 16.6 µM (active)
CC(=O)[C@H]1CC[C@H]2[C@@H]3CC=C4C[C@@H](O)CC[C@]4(C)[C@H]3CC[C@]12C | 97.9% (inactive) | 
CC(C)NCC(O)c1ccc(NS(C)(=O)=O)cc1 (stereo not given) | 119% (inactive) | 
CN(Cc1cc(Br)cc(Br)c1N)C1CCCCC1 | 131% (inactive) | 
